Screens from PubChem.
Hits are enriched below; roughly 15% of the tested compounds scored in any of these assays.
VP16 counter = VP16 counterscreen qHTS for inhibitors of ROR gamma transcriptional activity | Drosophila S2 Gal4-VP16 UAS-luciferase, luminescence, 20 h | Potency, µM (titrated, usually from 53.6 µM), most hits filed as inhibitors | 310,000 tested, 3.5% active | AID 2546, 2010;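 also: Gal4-VP16 expression switched on by copper sulfate through the metallothionein promoter; nearly all actives have a fitted effect of over 50% in size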
RORgamma inh = qHTS for inhibitors of ROR gamma transcriptional activity | Drosophila S2 Gal4-RORgamma UAS-luciferase reporter, 20 h | Potency, µM (highest dose often 53.6 µM), usual class: inhibitors | 310,000 tested, 5.4% active | AID 2551, 2010; also: nearly all actives have a fitted effect of over 60% in size
Target sequence (P51450 whole entry, looked up, the tested form may be a part): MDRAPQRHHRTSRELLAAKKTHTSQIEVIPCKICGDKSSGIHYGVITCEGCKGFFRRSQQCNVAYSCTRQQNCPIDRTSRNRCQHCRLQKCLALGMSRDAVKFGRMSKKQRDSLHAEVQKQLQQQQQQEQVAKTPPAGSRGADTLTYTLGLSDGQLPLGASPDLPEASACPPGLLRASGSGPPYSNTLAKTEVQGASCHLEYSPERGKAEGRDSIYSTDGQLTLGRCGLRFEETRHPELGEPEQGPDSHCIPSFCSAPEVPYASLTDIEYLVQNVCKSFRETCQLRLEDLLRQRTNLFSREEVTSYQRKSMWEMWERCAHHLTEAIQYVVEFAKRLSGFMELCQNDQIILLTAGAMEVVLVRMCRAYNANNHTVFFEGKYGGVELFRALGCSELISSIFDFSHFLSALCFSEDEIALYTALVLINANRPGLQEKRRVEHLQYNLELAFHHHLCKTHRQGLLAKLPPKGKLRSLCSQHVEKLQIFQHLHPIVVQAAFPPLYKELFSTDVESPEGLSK
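Drosophila S2 cells stably expressing Gal4-DBD/mouse RORγ fusion under metallothionein promoter plus UAS-luciferase; compound 1 h, then 700 uM CuSO4 induction for 20 h at ambient temperature; inhibition read as reduced luminescence.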
ELG1 repair inh = qHTS screen for small molecules that inhibit ELG1-dependent DNA repair in human embryonic kidney (HEK293T) cells expressing luciferase-tagged ELG1; HEK293T ELG1-luciferase reporter, luminescence, 16 h; DNA damage induced by 5-fluorouridine; Potency, µM (highest dose often 46.1 µM), usual class: inhibitors; 330,000 tested, 2.3% active; also: nearly all actives have a fitted effect of over 55% in size
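5-Fluorouridine DNA damage + compound/DMSO, 2,000 cells/well, 16 h, 37 °C/5% CO2. ONE-Glo, 30 min RT, luminescence. Readout = decrease in reporter signal.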
DT40 TDP1 no CPT = qHTS for Inhibitors of human tyrosyl-DNA phosphodiesterase 1 (TDP1): qHTS in cells in absence of CPT | DT40 Tdp1-/- hTDP1 cells, no CPT, ATP luminescence, 48 h | 420,000 tested, 15% active | Potency, µM (highest dose often 46.2 µM), actives largely listed as inhibitors; also: nearly all actives have a fitted effect of over 55% in size
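No-CPT arm: Tdp1-/-;hTDP1 DT40 cells (400/well) plus compounds, incubated ≥48 hr at 37 °C. Readout CellTiter-Glo luminescence.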
ALOX12 inh = Primary qHTS assay for inhibitors of human arachidonate 12S-lipoxygenase (ALOX12): Round 2 | purified 12hLO, xylenol orange hydroperoxide absorbance | Polyunsaturated fatty acid lipoxygenase ALOX12 (Homo sapiens), P18054 | 580,000 tested, 1.1% active | Potency, µM (highest dose often 108 µM), hits mostly inhibitors | AID 1671190, 2021
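Purified human 12hLO (150 nM final) in 25 mM Hepes, 0.01% Triton X-100, pH 7.0 was preincubated 15 min at room temperature with compound. Then 40 uM arachidonic acid was added, 30 min. Hydroperoxide was read by Fe-XO absorbance ratio 573/405 nm.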
TDP1 cell CPT = qHTS for Inhibitors of human tyrosyl-DNA phosphodiesterase 1 (TDP1): qHTS in cells in presence of CPT | chicken DT40 Tdp1-/-;hTDP1 cells + 20 nM CPT, ATP luminescence, 48 h | Potency, µM (highest dose often 46.2 µM), most hits filed as inhibitors | 420,000 tested, 12% active | AID 686979, 2013; also: nearly all actives have a fitted effect of over 55% in size
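Cell growth measured by CellTiter-Glo luminescence after a minimum 48 h, 37 C compound exposure with 20 nM CPT in Tdp1-knockout DT40 cells stably expressing hTDP1, seeded 400/well; qHTS titration format.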
Numbers stand for hits; n = inactive; u = inconclusive; x = no result given. Calls follow the shape of the dose curve; as a rule, active = well fitted curve in the direction sought with a large enough effect; inconclusive = small, poorly fitted or top-dose-only effect, or another doubt; inactive = no such curve, though single readings can be large; an effect the other way counts as inactive or inconclusive.

SMILES	VP16 counter	RORgamma inh	ELG1 repair inh	DT40 TDP1 no CPT	ALOX12 inh	TDP1 cell CPT
Cc1ccc(C)c(S(=O)(=O)N2CCN(C(=O)CCc3ncc(-c4ccc(F)cc4)o3)CC2)c1	x	x	x	x	n	x
CCCCCCn1nc(C(=O)N(C)Cc2cccc(OC)c2)c2ccccc2c1=O	x	x	x	x	n	x
CCCCN(C)CCNC(=O)Cn1ncc2c3ccccc3n(CCC)c2c1=O	x	x	x	u	n	23.1µM
Cc1cc(C)cc(NC(=O)CSc2oc(-c3cccs3)nc2S(=O)(=O)c2ccccc2)c1	x	x	x	5.8µM	u	20.6µM
COc1cccc(Cn2c(Cc3c[nH]c4ccccc34)n[nH]c2=O)c1	x	x	x	x	n	x
COc1ccc([C@H]2C[C@H](O)[C@@H](n3cc(C4CC4)nn3)CN2CC2CCCCC2)cc1	x	x	x	u	n	u
O=C(Nc1ccc(NC(=O)c2cccs2)cc1)c1ccc2c(c1)OCO2	n	n	u	n	n	u
CCC1(C(=O)Nc2ccc(C)cc2)CCCCC(=O)N1 (stereo not given)	x	x	x	x	n	x
c1cncc(-c2nc(CCNc3ncncn3)cs2)c1	x	x	x	x	n	x
CC(C)(C)C1CCC(C(=O)NCCc2c[nH]c3ccccc23)CC1 (stereo not given)	x	x	x	x	n	x
CCn1ncc(CN2CCCC(C(=O)N3CCN(c4ccccn4)CC3)CCNC(=O)CC2)c1C (stereo not given)	x	x	x	x	n	x
CNC(=O)NC(=O)CCN1CCOC(c2ccc(Br)cc2)C1 (stereo not given)	x	x	x	x	n	x
Cc1ccc(CS(=O)Cc2ccc(C(=O)NCc3ccccc3Cl)o2)cc1 (stereo not given)	n	n	n	u	u	u
CC(Oc1ccc(F)cc1)C(=O)Nc1nc(-c2ccccn2)cs1 (stereo not given)	x	x	u	5.17µM	n	1.3µM
COc1cc(/C=N/n2cnc3scc(-c4cccs4)c3c2=O)cc(OC)c1OC	n	u	u	2.9µM	n	4.6µM
Cc1ccccc1Nc1cc(C)c2c(O)cccc2n1	u	u	n	u	n	u
Cc1ccc(C)c(N2CCN(C(=O)C3CCN(C(=O)c4cc5sccc5n4C)CC3)CC2)c1	x	x	x	8.2µM	n	9.2µM
COc1cc(NC(=O)Cn2c(-c3ccc(F)cc3)nc(C)cc2=O)cc(OC)c1	x	x	x	x	n	x
CCCCNC(=O)c1cc(-c2ccc(OC)cc2)nc2n[nH]c(-c3cccc([N+](=O)[O-])c3)c12	x	x	x	18.4µM	n	20.6µM
CCc1nnc(NC(=O)c2ccc(Cl)c(S(=O)(=O)N3CCc4ccccc43)c2)s1	u	20µM	23µM	n	n	n
O=C(c1ccc([N+](=O)[O-])s1)N1CCN(c2ccccn2)CC1	n	n	u	15µM	n	23µM
Cc1ccc(S(=O)(=O)N2C[C@@H]3[C@H]4CC[C@H](C4)[C@@H]3[C@@H](C)[C@H]2C#N)cc1	x	x	n	u	u	21µM
CCc1cn[nH]c1C1CCCN(C(=O)c2oc3cc(C)ccc3c2C)C1 (stereo not given)	x	x	x	x	n	x
O=C(NCc1ccc(F)cc1)c1cc(C2CCCN(C(=O)c3ccc4ccccc4c3)C2)on1 (stereo not given)	x	x	x	16.4µM	u	16.4µM
Cc1cnc(NC(=O)CCCc2nc3ccccc3s2)s1	n	n	u	23µM	u	15µM
Cn1c(=O)c2c(ncn2Cc2cccc3ccccc23)n(C)c1=O	x	x	x	x	n	x
